Compound activity: PubChem BioAssay, several laboratories
Only some compounds are listed: those with a hit (about 5.4% of all), similar ones and a draw of the others.
ALR inh: inhibitors of human ALR sulfhydryl oxidase, primary screen, biochemical, H2O2 detection, HRP-luminol luminescence, single point. purified ALR, DTT oxidation. inhibition, % (test concentration not listed). actives 3.8% (n = 290,000). AID 485317, 2010;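 active = mean replicate inhibition above about 79%, with every replicate also reaching it, limit read from the data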
aDG glyco act: activators of alpha-DG glycosylation, primary screen, uHTS, Pro5-aDG cells, AlphaScreen. alpha-DG glycosylation AlphaScreen (IIH6); 0% Pro5, 100% B10-LARGE cell signal. activation, % at 10 µM. actives 0.22% (n = 360,000). AID 624168, 2012;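 active = activation of at least 8% versus controls, or a plate z-score of at least 8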;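 note: Pro5 are CHO cells carrying HIG-tagged alpha-DG that lacks glycosylation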
PHOSPHO1 inh: PubChem AID 1565. inhibition, % at 13.3 µM. actives 1.1% (n = 290,000). Phosphoethanolamine/phosphocholine phosphatase (Homo sapiens), Q8TCT1. recombinant PHOSPHO1, absorbance phosphatase assay; in the data active = inhibition above about 60%
Target sequence (Q8TCT1 whole entry, looked up): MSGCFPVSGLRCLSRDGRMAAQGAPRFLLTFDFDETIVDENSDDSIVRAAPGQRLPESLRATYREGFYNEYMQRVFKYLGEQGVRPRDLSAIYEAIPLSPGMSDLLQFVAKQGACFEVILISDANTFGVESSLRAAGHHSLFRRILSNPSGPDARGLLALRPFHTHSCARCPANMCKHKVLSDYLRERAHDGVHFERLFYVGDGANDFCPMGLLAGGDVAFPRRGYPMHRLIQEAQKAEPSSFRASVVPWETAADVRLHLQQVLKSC
rCAG binder: binders of r(CAG) RNA repeats, primary screen, biochemical, fluorescence; r(CAG) RNA repeat, TO-PRO-1 dye displacement fluorescence; inhibition, % at 3 µM; actives 1.3% (n = 370,000); AID 651821, 2012;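 active = inhibition above the plate cutoff, the mean of all test compounds on that plate plus 3 SD, cut at about 35% in these data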;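 note: higher means more dye released from RNA so lower well fluorescence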
A3A deaminase: APOBEC3A ssDNA deaminase inhibitors, primary screen, selectivity assay for APOBEC3G inhibitor project, biochemical, FAM/TAMRA oligo cleavage fluorescence. recombinant A3A, FAM/TAMRA ssDNA deamination fluorescence. actives 0.41% (n = 330,000). DNA dC->dU-editing enzyme APOBEC-3A (Homo sapiens), P31941. inhibition, % at 20 µM;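 active = at least 40% inhibition at 20 µM here, with at most 30% in a related deaminase screen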
Target sequence (P31941 whole entry, looked up): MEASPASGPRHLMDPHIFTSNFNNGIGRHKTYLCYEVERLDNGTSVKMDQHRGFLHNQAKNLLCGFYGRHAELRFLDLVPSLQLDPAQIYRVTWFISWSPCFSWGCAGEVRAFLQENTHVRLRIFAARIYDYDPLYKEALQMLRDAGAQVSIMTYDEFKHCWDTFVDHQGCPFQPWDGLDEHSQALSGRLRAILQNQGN
A3G deaminase: APOBEC3G DNA deaminase inhibitors, primary screen, biochemical, fluorescence, single-stranded DNA substrate, uHTS | recombinant A3G, ssDNA deamination FAM/TAMRA fluorescence | inhibition, % at 20 µM | actives 0.28% (n = 330,000);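 active = inhibition of at least 40% at 20 µM, with no more than 30% in the related APOBEC3A deaminase screen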
Numbers stand for hits.

Screening CN(Cc1ccccc1)C(=O)OCc1cn(Cc2ccccc2F)nn1 returned rCAG binder inactive.
`COc1cc(NC(=O)N[C@@H](Cc2ccccc2)C(=O)O)cc(OC)c1` gave ALR inh inactive, aDG glyco act inactive, PHOSPHO1 inh inactive, rCAG binder inactive, A3A deaminase inactive and A3G deaminase inactive.
`Cn1c(=N)n(CC(=O)c2cccs2)c2ccccc21` gave aDG glyco act inactive, PHOSPHO1 inh inactive, rCAG binder inactive, A3A deaminase inactive and A3G deaminase inactive.
`CN(C)c1ccc(/C=N/n2c(COc3ccccc3)n[nH]c2=S)cc1` gave aDG glyco act inactive, PHOSPHO1 inh 79, rCAG binder inactive, A3A deaminase inactive and A3G deaminase inactive.
For Cc1cc(C)nc(Sc2c(C)nn(-c3ccccc3)c2C)n1 the results were ALR inh 79.7, aDG glyco act inactive, PHOSPHO1 inh inactive, rCAG binder inactive, A3A deaminase inactive and A3G deaminase inactive.
Screening CCOC(=O)C1=C(c2ccccc2)N=c2sc(=Cc3cc(OC)c(OC)c(OC)c3)c(=O)n2C1c1cccs1 (configuration not stated) returned aDG glyco act inactive and rCAG binder inactive.
`O=S1(=O)N[C@H](Cc2ccccc2)COc2cc(N3CCOCC3)ccc21` gave rCAG binder inactive.
Screening O=C(c1ccc(Cl)cc1)N1CCCC(C(=O)N2CCc3ccccc3C2)C1 (configuration not stated) returned ALR inh inactive, aDG glyco act inactive, PHOSPHO1 inh 60.5, rCAG binder inactive, A3A deaminase inactive and A3G deaminase inactive.
`CCC(C)(C)n1nnnc1CN1CCc2ccccc21` gave ALR inh 98, aDG glyco act inactive, PHOSPHO1 inh inactive, rCAG binder inactive, A3A deaminase inactive and A3G deaminase inactive.
Screening Cc1onc(C(=O)N2CCN(c3ccccc3)CC2)c1[N+](=O)[O-] returned ALR inh 95, aDG glyco act inactive, PHOSPHO1 inh inactive, rCAG binder inactive, A3A deaminase inactive and A3G deaminase inactive.
Screening O=C(Cn1cnc2ccccc2c1=O)N/N=C/c1ccc(Br)cc1 returned ALR inh inactive, aDG glyco act inactive, PHOSPHO1 inh inactive, rCAG binder inactive, A3A deaminase inactive and A3G deaminase inactive.
For COC(=O)[C@]1(C#N)CC(=O)N(c2ccccc2)[C@@H]1c1ccccc1 the results were rCAG binder inactive.
`COC(=O)c1ccc(S(=O)(=O)N2CCC(NC(=O)COc3ccc(F)cc3)CC2)cc1` gave rCAG binder inactive.
CCOc1cccc(C(=O)N/N=C/c2coc3ccccc3c2=O)c1 was read as ALR inh inactive, aDG glyco act inactive, PHOSPHO1 inh inactive, rCAG binder inactive, A3A deaminase inactive and A3G deaminase inactive.
For COCCN1C(=O)N[C@@H](c2ccccc2)[C@@H](C(=O)OC)[C@H]1C the results were ALR inh inactive, aDG glyco act inactive, rCAG binder inactive, A3A deaminase inactive and A3G deaminase inactive.
Cc1c(Br)c(=O)oc2c(Br)c(O)ccc12 was read as ALR inh inactive, aDG glyco act inactive, PHOSPHO1 inh inactive, rCAG binder inactive, A3A deaminase inactive and A3G deaminase inactive.
`CCn1c(-c2csc(-c3ccc(Cl)cc3)n2)n[nH]c1=S` gave ALR inh inactive, aDG glyco act inactive, PHOSPHO1 inh 83.2, rCAG binder inactive, A3A deaminase inactive and A3G deaminase inactive.
c1ccc(-c2cn3ccccc3n2)cc1 was read as aDG glyco act inactive and rCAG binder inactive.
`CC(C)CN1C(=O)N2Cc3ccccc3C2CS1(=O)=O` (configuration not stated) gave rCAG binder inactive.
Screening CCn1c(-c2cc(-c3cc(C)ccc3C)nc3ccccc23)n[nH]c1=S returned ALR inh inactive, aDG glyco act inactive, PHOSPHO1 inh inactive, rCAG binder inactive, A3A deaminase inactive and A3G deaminase inactive.
For [O-]/C(=C(\C(=S)Nc1cccc2ccccc12)[n+]1ccccc1)c1ccc(OC(F)F)cc1 the results were aDG glyco act inactive, PHOSPHO1 inh inactive and rCAG binder inactive.
For Cc1cc(C)c(NC(=O)CN(C)C(=O)CCN2C(=O)C3CCCCC3C2=O)c(C)c1 (configuration not stated) the results were aDG glyco act inactive and rCAG binder inactive.
`Cc1[nH]c2ccccc2c1C(=O)c1c(N)[nH]c(C(=O)c2ccccc2)c1-c1ccc(Cl)cc1` gave rCAG binder inactive.
Screening O=C(N/N=C/c1coc2ccc(Cl)cc2c1=O)c1ccc(O)cc1 returned ALR inh 98, aDG glyco act inactive, PHOSPHO1 inh inactive, rCAG binder inactive, A3A deaminase inactive and A3G deaminase inactive.
`O=C(c1cc(COc2ccc(F)cc2F)on1)N1CCCC(c2ccccc2)C1` (configuration not stated) gave ALR inh inactive, aDG glyco act inactive, PHOSPHO1 inh 60, rCAG binder inactive, A3A deaminase inactive and A3G deaminase inactive.
`COc1cccc(N2CCN(C(=O)CCSCc3ccccc3F)CC2)c1` gave ALR inh 97, aDG glyco act inactive, PHOSPHO1 inh inactive, rCAG binder inactive, A3A deaminase inactive and A3G deaminase inactive.
For CN1[C@H](Cc2ccccc2)COc2cccc(N3CCCC3)c2S1(=O)=O the results were rCAG binder inactive.
Fc1ccc(/C=N/n2c(-c3cccs3)n[nH]c2=S)cc1 was read as ALR inh inactive, aDG glyco act inactive, PHOSPHO1 inh 71, rCAG binder inactive, A3A deaminase inactive and A3G deaminase inactive.
O=C(c1cc(C2CCCCN2C(=O)CCCc2ccccc2)on1)N1CCOCC1 (configuration not stated) was read as aDG glyco act inactive and rCAG binder inactive.
`Cc1cccc(-c2oc3ccc(-c4ccc5c(c4)OCO5)cc3c2/C=C/c2ccc(N)cc2)c1` gave ALR inh inactive, aDG glyco act 8.1, PHOSPHO1 inh inactive, A3A deaminase inactive and A3G deaminase inactive.
Cc1cc(N2CCN(CCO)CC2)n2nc(C)nc2n1 was read as rCAG binder inactive.
`COc1ccc(C(=S)NC2CCCCC2)cc1` gave ALR inh inactive, aDG glyco act inactive, PHOSPHO1 inh 88, rCAG binder inactive, A3A deaminase inactive and A3G deaminase inactive.
`CCn1c(N)c(C(=O)NCCCOC)sc1=S` gave ALR inh 98.8, aDG glyco act inactive, PHOSPHO1 inh inactive, rCAG binder inactive, A3A deaminase inactive and A3G deaminase inactive.
